From PubChem BioAssay (EPA / NIEHS) come the findings set out here.

For test [1], the target named is human Peroxisome Proliferator-activated Receptor alpha (PPARa), PPARA (gene 5465) (UniProt Q07869). Briefly: ATG_PPARa_TRANS: Attagene TRANS-FACTORIAL HepG2 Assay for human Peroxisome Proliferator-activated Receptor alpha (PPARa) (AID 2283001).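 On AC50: potency for gain of reporter signal over DMSO so agonist or activator.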 The procedure, abridged: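 HepG2, transient MRTU transfection, 24 h treatment. RT-PCR → FAM labelling → capillary electrophoresis. Fit vs DMSO, positive direction.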

For test [2], the target named is human Peroxisome Proliferator-activated Receptor delta (PPARd), PPARD (gene 5467) (UniProt Q03181). Briefly: ATG_PPARd_TRANS: Attagene TRANS-FACTORIAL HepG2 Assay for human Peroxisome Proliferator-activated Receptor delta (PPARd) (AID 2283002). In outline:
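HepG2 cells transiently transfected with GAL4-UAS multiplexed reporter units driven by exogenous chimeric NR-GAL4 proteins; 24 h compound exposure. Reporter mRNA measured by RT-PCR, 6-FAM primer extension, HpaI digestion and capillary electrophoresis; gain of signal fitted relative to DMSO.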

In test [3] the target is Peroxisome proliferator-activated receptor gamma (Homo sapiens) (UniProt P37231). The test can be described thus: ATG_PPARg_TRANS: Attagene TRANS-FACTORIAL HepG2 Assay for human Peroxisome Proliferator-activated Receptor-gamma (PPARg) (AID 2283007). In outline:
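Read-out: reporter mRNA induction, detected by fluorescence after RT-PCR and capillary electrophoresis. Transiently transfected human HepG2 liver cells carrying a chimeric NR-Gal4 construct were dosed for 24 h; activity was fitted upward relative to DMSO.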

For test [4], the target named is Nuclear receptor subfamily 1 group I member 2 (Homo sapiens) (UniProt O75469). Briefly: ATG_PXR_TRANS: Attagene TRANS-FACTORIAL HepG2 Assay for human Pregnane X Receptor (PXR) (AID 2283008). In outline:
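Trans-factorial format: exogenous NR-Gal4 fusion activity, not endogenous factor, in transfected human HepG2 liver cells. After 24 h dosing, RNA isolated, reverse-transcribed, amplified and resolved by capillary electrophoresis; induction scored versus DMSO.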

In test [5] the target is human RAR-related Orphan Receptor beta (RORb), RORB (gene 6096) (UniProt Q92753). The test can be described thus: ATG_RORb_TRANS: Attagene TRANS-FACTORIAL HepG2 Assay for human RAR-related Orphan Receptor beta (RORb) (AID 2283010). In outline:
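Transfect HepG2 with multiple GAL4-UAS reporter transcription units; dose chemicals for 24 h; isolate RNA, reverse-transcribe and PCR-amplify reporter sequences; label, digest and resolve fragments by capillary electrophoresis; fit increases relative to DMSO.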

For test [6], the target named is human Retinoic Acid Receptor gamma (RARg), RARG (gene 5916) (UniProt P13631). Briefly: ATG_RARg_TRANS: Attagene TRANS-FACTORIAL HepG2 Assay for human Retinoic Acid Receptor gamma (RARg) (AID 2283009). In outline:
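TRANS format measured activity of exogenous NR-GAL4 fusion (RARg) in transfected HepG2 liver cells after 24 h dosing. Induced reporter RNA was detected by RT-PCR/capillary electrophoresis fluorescence, analysed in the positive direction against DMSO.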

Read-out in test [7]: Intercellular Adhesion Molecule 1 (ICAM1), ICAM1 (gene 3383)
The test can be described thus: BSK_3C_ICAM1: BioMAP Diversity Plus: 3C Assay for Intercellular Adhesion Molecule 1 (ICAM1) Biomarker Activity (AID 2283003; active means hit-call score of the fitted dose curve at least 0.9, where 1 is the maximum; inactive means score below 0.9). As to conditions: primary human endothelial cells (HUVEC); actives raise or lower the signal. In outline:
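Chemicals are dosed onto primary human umbilical vein endothelium (3C system). After 24 h, ICAM-1 is measured by ELISA, and responses are fitted bidirectionally relative to DMSO.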

Structures are written as SMILES. Inconclusive results are not listed. Calls of active or inactive are those of the source. How the source made its calls, unless noted: active means hit-call score of the fitted dose curve at least 0.9, where 1 is the maximum; inconclusive means response in the unintended direction; inactive means score below 0.9.

human Peroxisome Proliferator-activated Receptor alpha (PPARa), PPARA (gene 5465), sequence (Q07869 whole entry, looked up): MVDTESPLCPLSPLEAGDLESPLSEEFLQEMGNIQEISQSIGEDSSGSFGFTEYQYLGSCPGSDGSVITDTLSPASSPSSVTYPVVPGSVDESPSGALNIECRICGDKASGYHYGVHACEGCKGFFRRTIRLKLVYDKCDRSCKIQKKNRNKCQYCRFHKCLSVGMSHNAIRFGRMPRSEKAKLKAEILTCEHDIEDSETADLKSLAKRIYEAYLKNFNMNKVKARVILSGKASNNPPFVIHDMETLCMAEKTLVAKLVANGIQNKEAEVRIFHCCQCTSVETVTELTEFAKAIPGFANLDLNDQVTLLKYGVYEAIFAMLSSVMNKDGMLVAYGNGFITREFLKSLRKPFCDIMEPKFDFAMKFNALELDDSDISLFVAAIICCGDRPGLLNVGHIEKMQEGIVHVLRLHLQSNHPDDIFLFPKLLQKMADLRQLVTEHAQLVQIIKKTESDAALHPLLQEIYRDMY
human Peroxisome Proliferator-activated Receptor delta (PPARd), PPARD (gene 5467), sequence (Q03181 whole entry, looked up, the tested form may be a part): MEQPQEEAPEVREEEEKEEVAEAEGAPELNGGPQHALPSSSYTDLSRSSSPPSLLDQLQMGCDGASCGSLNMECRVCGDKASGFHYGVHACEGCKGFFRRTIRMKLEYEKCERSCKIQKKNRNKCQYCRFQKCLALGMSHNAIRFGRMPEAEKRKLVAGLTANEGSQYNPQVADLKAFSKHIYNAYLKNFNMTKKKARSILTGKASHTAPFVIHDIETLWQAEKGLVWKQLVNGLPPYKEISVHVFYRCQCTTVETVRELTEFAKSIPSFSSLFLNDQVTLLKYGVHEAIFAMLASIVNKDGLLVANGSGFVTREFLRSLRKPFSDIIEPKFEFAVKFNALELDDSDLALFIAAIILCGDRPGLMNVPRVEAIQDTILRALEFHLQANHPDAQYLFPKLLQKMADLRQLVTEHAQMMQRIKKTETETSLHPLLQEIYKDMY
Peroxisome proliferator-activated receptor gamma (Homo sapiens), sequence (P37231 whole entry, looked up, the tested form may be a part): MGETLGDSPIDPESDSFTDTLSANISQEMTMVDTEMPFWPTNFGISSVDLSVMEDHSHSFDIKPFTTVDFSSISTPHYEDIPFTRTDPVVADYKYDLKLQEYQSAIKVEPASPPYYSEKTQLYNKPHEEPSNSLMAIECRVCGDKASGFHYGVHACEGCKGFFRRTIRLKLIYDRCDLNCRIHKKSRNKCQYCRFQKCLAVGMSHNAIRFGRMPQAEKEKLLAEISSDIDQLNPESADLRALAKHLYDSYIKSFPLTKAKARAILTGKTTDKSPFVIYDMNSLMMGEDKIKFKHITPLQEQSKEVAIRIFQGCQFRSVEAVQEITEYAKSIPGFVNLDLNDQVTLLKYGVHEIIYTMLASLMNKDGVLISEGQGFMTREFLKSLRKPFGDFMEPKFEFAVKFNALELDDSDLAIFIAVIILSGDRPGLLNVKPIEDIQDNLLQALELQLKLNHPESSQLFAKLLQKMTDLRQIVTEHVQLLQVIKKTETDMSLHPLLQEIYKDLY
Nuclear receptor subfamily 1 group I member 2 (Homo sapiens), sequence (O75469 whole entry, looked up, the tested form may be a part): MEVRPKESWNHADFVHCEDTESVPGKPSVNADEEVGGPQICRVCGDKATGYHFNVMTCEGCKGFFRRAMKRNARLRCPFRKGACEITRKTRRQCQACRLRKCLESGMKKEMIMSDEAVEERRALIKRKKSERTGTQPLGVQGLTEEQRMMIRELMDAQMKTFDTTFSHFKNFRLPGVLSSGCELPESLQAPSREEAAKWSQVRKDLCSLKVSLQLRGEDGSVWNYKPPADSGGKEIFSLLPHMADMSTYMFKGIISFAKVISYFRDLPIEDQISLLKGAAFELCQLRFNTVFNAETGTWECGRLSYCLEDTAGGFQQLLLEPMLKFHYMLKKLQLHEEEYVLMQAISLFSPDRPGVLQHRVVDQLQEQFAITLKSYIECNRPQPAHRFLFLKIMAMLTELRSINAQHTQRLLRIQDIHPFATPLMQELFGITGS
human RAR-related Orphan Receptor beta (RORb), RORB (gene 6096), sequence (Q92753 whole entry, looked up, the tested form may be a part): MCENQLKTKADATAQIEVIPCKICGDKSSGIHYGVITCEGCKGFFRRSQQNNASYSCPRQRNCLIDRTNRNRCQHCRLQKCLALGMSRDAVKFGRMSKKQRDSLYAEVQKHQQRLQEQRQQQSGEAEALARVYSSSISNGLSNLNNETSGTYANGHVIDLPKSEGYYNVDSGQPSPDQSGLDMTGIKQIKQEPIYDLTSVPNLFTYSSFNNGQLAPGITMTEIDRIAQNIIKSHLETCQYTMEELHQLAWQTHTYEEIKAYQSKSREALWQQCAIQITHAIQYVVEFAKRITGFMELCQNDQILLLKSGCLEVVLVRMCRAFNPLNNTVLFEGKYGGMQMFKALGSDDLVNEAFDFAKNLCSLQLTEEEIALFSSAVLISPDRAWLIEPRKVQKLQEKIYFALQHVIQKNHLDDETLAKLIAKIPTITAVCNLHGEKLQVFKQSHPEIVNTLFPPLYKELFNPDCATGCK
human Retinoic Acid Receptor gamma (RARg), RARG (gene 5916), sequence (P13631 whole entry, looked up, the tested form may be a part): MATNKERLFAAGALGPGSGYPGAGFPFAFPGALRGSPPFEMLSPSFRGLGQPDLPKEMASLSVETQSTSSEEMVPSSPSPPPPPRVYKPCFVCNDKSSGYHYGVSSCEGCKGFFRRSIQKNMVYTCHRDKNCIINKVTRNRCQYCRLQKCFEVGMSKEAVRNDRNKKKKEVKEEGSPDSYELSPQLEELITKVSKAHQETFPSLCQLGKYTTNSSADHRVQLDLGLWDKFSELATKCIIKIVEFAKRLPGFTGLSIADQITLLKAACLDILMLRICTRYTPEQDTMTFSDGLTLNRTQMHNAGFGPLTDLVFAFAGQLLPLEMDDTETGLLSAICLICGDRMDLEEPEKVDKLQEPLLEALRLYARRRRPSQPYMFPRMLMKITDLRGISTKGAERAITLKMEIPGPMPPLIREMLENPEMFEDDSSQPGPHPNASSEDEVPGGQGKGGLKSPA

Take `CCCCCCCCCCC(CO)CCCCCCCC` (configuration not stated): the compound was called inactive in test [1], in test [2], in test [3], in test [4] and in test [5].
As for `NC(=O)Nc1ccc(Cl)cc1`, the compound was called inactive in test [1], in test [2], in test [3], in test [4] and in test [5].
On to `Cc1ccccc1C=O`, for which the result in test [1], in test [2], in test [3] and in test [5] was inactive. For the same compound, in test [4], the AC50 is 20.9 µM (active).
Consider `CC(C)c1cccc(O)c1`, for which the compound was classed as inactive in test [1], in test [2] and in test [4].
In the case of `C=CCOc1nc(OCC=C)nc(OCC=C)n1`, the compound was classed as inactive in test [1] and in test [2]. In addition, the AC50 was 61.4 µM (active) in test [3] and 14.9 µM (active) in test [4].
Take `Clc1cccc(Cl)n1`: the call in test [1], in test [2], in test [3] and in test [4] was inactive.
Regarding `CC(CCO)CCCC(C)(C)O` (configuration not stated), the outcome in test [1], in test [2], in test [3] and in test [4] was inactive.
For the compound `C=COCCOCCOCCOC=C`, the call in test [1], in test [2] and in test [4] was inactive.
As to `CNCCCC12CCC(c3ccccc31)c1ccccc12`, the call in test [1], in test [2], in test [3] and in test [4] was inactive.
Regarding `c1ccc2[nH]ccc2c1`, the result in test [1], in test [2], in test [3], in test [4] and in test [5] was inactive.
Regarding `Clc1ccc2c(c1)C(N1CCNCC1)=Nc1ccccc1O2`, the AC50 in test [1] was 53.9 µM (active); in test [2] it was 52.9 µM (active); in test [4] it was 44.1 µM (active). Moreover, the result in test [3] was inactive.
Regarding `Cc1cccc(Nc2ccccc2C(=O)O)c1C`, the half-maximal activity concentration (AC50) was 14.5 µM (active) in test [1], 77.8 µM (active) in test [2] and 12.6 µM (active) in test [3]. In test [4], the result was inactive.
As for `C=C(C)C(=O)OCc1ccccc1`, the outcome in test [1], in test [2], in test [3] and in test [4] was inactive.
For `COC(=O)Cc1cccc2ccccc12`, the compound was called inactive in test [1], in test [2] and in test [4]. Further, the AC50 in test [3] is 66.5 µM (active).
For the compound `C=CC(C)(CCC=C(C)C)OC=O` (configuration not stated), the call in test [1], in test [2], in test [3], in test [4] and in test [5] was inactive.
As to `C=CC(C)(O)CCC=C(C)CCC=C(C)C` (configuration not stated), the compound was classed as inactive in test [1] and in test [2]. The AC50 in test [3] is 32.6 µM (active); in test [4] it was 3.93 µM (active).
In the case of `O=C(O)c1cccc([N+](=O)[O-])c1`, the call in test [1], in test [2], in test [3], in test [4] and in test [5] was inactive.
`O=C[C@@H](O)[C@H](O)[C@H](O)CO`: the result in test [1], in test [2], in test [3], in test [6] and in test [5] was inactive.
On to `C[C@H]1C[C@H]2[C@@H]3CCC4=CC(=O)C=C[C@]4(C)[C@@]3(F)[C@@H](O)C[C@]2(C)[C@@]1(O)C(=O)COP(=O)(O)O`, for which the call in test [1], in test [2] and in test [4] was inactive.
For the compound `CCCCCCC#CC(=O)OC`, the outcome in test [1], in test [2], in test [4] and in test [5] was inactive. Also, the AC50 in test [3] was 5.61 µM (active).
On to `O=C(O)c1snc(Cl)c1Cl`, for which the compound was classed as inactive in test [1], in test [2] and in test [4]. Further, the AC50 in test [3] is 25.3 µM (active).
For the compound `CCC(=O)/C=C/C1C(C)=CCCC1(C)C` (configuration not stated), the result in test [1] and in test [2] was inactive. For the same compound, the AC50 in test [4] is 3.77 µM (active).
On to `CC(CCO)CCc1ccccc1` (configuration not stated), for which the compound was called inactive in test [1], in test [2] and in test [3]. The AC50 in test [4] was 48.2 µM (active).
Regarding `CCC(=O)OCCC(C)CCC=C(C)C` (configuration not stated), the result in test [1], in test [2], in test [3] and in test [4] was inactive.
As for `O=C(Oc1ccccc1)c1ccc(O)cc1`, the outcome in test [1], in test [2], in test [3], in test [4] and in test [5] was inactive.
Regarding `CC(C=O)Cc1ccc(C(C)C)cc1` (configuration not stated), the AC50 in test [1] was 49.1 µM (active). Also, the compound was classed as inactive in test [2], in test [3] and in test [4].
As for `Clc1ccc(Cl)c(Cl)c1Cl`, the compound was classed as inactive in test [1], in test [2] and in test [4].
`OC1C(O)C(O)C(O)C(O)C1O` (configuration not stated): the compound was called inactive in test [1], in test [2], in test [3] and in test [4].
Take `CCC/C=C/C=O`: the compound was classed as inactive in test [1], in test [2] and in test [4]. The AC50 in test [3] is 27.7 µM (active).
On to `CCCC/C=C\CCCCCCCCCC=O`, for which the call in test [1], in test [2], in test [3] and in test [4] was inactive.
In the case of `NNc1nc(-c2ccc(N)cc2)cs1`, the compound was called inactive in test [1], in test [2], in test [3], in test [4] and in test [5].
For `Cc1ccc(S)cc1`, the call in test [1], in test [2] and in test [4] was inactive. The AC50 in test [3] is 22.8 µM (active).
For `CCCc1c(OCCCOc2ccc(OCC(=O)O)cc2)ccc(C(C)=O)c1O`, the AC50 was 0.322 µM (active) in test [1], 0.0841 µM (active) in test [2], 0.195 µM (active) in test [3] and 26.6 µM (active) in test [4].
Turning to `O=Nc1ccc(Nc2ccccc2)cc1`, the outcome in test [1], in test [2], in test [4] and in test [5] was inactive. The AC50 in test [3] is 26.6 µM (active).
With `NC(=O)c1ccccc1Cl`, the outcome in test [1], in test [2], in test [3] and in test [5] was inactive.
`COc1cc(C)cc(O)c1`: the outcome in test [1], in test [2], in test [3], in test [4] and in test [5] was inactive.
Regarding `CCCCCCOC(=O)CC`, the compound was called inactive in test [1], in test [2], in test [3], in test [4] and in test [5].
For the compound `O=C(Nc1ccccc1)c1cc([N+](=O)[O-])ccc1Cl`, the compound was classed as inactive in test [1], in test [2] and in test [5]. In addition, the AC50 in test [3] was 19.8 µM (active); in test [4], 3.82 µM (active).
On to `CN(C)CCOCCN(C)C`, for which the compound was classed as inactive in test [1], in test [2], in test [4] and in test [5].
In the case of `Nc1cc(Cl)c(O)c(Cl)c1`, the compound was classed as inactive in test [1], in test [2], in test [4] and in test [5].
As to `N#Cc1ccc(CC(=NNC(=O)Nc2ccc(OC(F)(F)F)cc2)c2cccc(C(F)(F)F)c2)cc1`, the compound was called inactive in test [1], in test [7] and in test [4]. Moreover, in test [3], the AC50 was 26.9 µM (active).
`CC1=CCC(O)(C(C)C)CC1` (configuration not stated): the result in test [1], in test [2], in test [4] and in test [5] was inactive.
